Source: the antibiotic and cytotoxicity screens of Wong et al. (2023)
The whole screen tested about 39,000 compounds, of which about 3,300 (8.5%) were called active. The full list was thinned out, with actives kept by preference.

These molecules were tested on HepG2 (assay: cytotoxicity call (relative viability < 0.9)). Conditions: 10 µM.
`COc1ccc(NC(=O)Nc2ccc3c(c2)C(=O)N([C@@H](C)CO)C[C@H](C)[C@H](CN(C)Cc2ccc4c(c2)OCO4)OCCCC[C@H](C)O3)cc1` was tested, and the cytotoxicity call was “inactive”.
For `CC(=O)N[C@@H](CC(C)C)C(=O)O` [listing 2 of 2 here], the cytotoxicity call was “inactive”.
With `CO[C@H]1CN(C)C(=O)c2cc(NS(=O)(=O)c3cn(C)cn3)ccc2OC[C@@H](C)N(CCC(F)(F)F)C[C@@H]1C` the cytotoxicity call was “inactive”.
In the case of `C[C@H](CO)N1C[C@H](C)[C@H](CN(C)S(=O)(=O)c2cccs2)Oc2ccc(NC(=O)Nc3cccc4ccccc34)cc2CC1=O`, the cytotoxicity call is reported as “inactive”.
`CN(C)CC(=O)N[C@@H]1CC[C@H](CCNC(=O)C2CC2)O[C@@H]1CO` was tested, and the cytotoxicity call was “inactive”.
For `CC(=O)C1CCC2C3CC=C4CC(OC(=O)CCC(=O)O)CCC4(C)C3CCC12C` (stereo not drawn), the cytotoxicity call was “inactive”.
For `C[C@@H]1CN([C@@H](C)CO)C(=O)c2cc(NC(=O)Nc3ccc(F)cc3)ccc2O[C@@H]1CN(C)Cc1ccc(C(F)(F)F)cc1`, the cytotoxicity call was “active”.
For `C[C@@H]1CN([C@@H](C)CO)C(=O)c2cc(NS(=O)(=O)c3ccccc3)ccc2O[C@@H](C)CCCCO[C@H]1CN(C)C(=O)Nc1cccc2ccccc12`, the cytotoxicity call was “active”.
`C[C@H](CO)N1C[C@H](C)[C@H](CN(C)C(=O)c2ccccn2)Oc2cc(C#Cc3ccc(F)cc3)ccc2S1(=O)=O` was tested, and the cytotoxicity call was “inactive”.
For `C[C@@H]1CN([C@@H](C)CO)C(=O)c2cc(NC(=O)CCCCCC(=O)Nc3ccccc3N)ccc2O[C@H]1CN(C)S(=O)(=O)c1cn(C)cn1`, the cytotoxicity call was “inactive”.
With `C[C@@H]1CN([C@H](C)CO)C(=O)Cc2cc(NC(=O)C3CCCCC3)ccc2O[C@@H]1CN(C)Cc1ccc(C(=O)Nc2ccccc2N)cc1` the cytotoxicity call was “active”.
`C[C@@H]1CN([C@@H](C)CO)S(=O)(=O)c2ccc(C#CC3(O)CCCC3)cc2O[C@H]1CN(C)C(=O)c1ccccc1` was tested, and the cytotoxicity call was “inactive”.
In the case of `COc1ccccc1NC(=O)N(C)C[C@H]1Oc2ncc(C#CC(C)C)cc2C(=O)N([C@H](C)CO)C[C@H]1C`, the cytotoxicity call is reported as “inactive”.
In the case of `O=C(C[C@H]1CC[C@@H](NS(=O)(=O)c2ccccc2F)[C@H](CO)O1)NCCCN1CCOCC1`, the cytotoxicity call is reported as “inactive”.
With `Cc1noc(C)c1NC(=O)N(C)C[C@H]1OCCCC[C@@H](C)Oc2ccc(NC(=O)Nc3ccccc3)cc2C(=O)N([C@@H](C)CO)C[C@H]1C` the cytotoxicity call was “inactive”.
With `N#CCNC(=O)CN1C(=O)c2ccccc2C1=O` the cytotoxicity call was “inactive”.
`CCOC(=O)Nc1nc2ccccc2[nH]1` was tested, and the cytotoxicity call was “inactive”.
In the case of `Cc1ccc(S(=O)(=O)N(C)C[C@@H]2Oc3ccc(NC(=O)Nc4ccc(C(F)(F)F)cc4)cc3CC(=O)N([C@@H](C)CO)C[C@H]2C)cc1`, the cytotoxicity call is reported as “active”.
`C[C@@H]1CCCCO[C@H](CN(C)C(=O)Nc2cccc3ccccc23)[C@@H](C)CN([C@@H](C)CO)C(=O)c2cc(NC(=O)Cc3ccccc3)ccc2O1` was tested, and the cytotoxicity call was “inactive”.
`C[C@H](CO)N1C[C@H](C)[C@H](CN(C)Cc2ccc(C(=O)Nc3ccccc3N)cc2)Oc2c(NC(=O)Nc3cccc4ccccc34)cccc2C1=O` was tested, and the cytotoxicity call was “active”.
For `C[C@H]1CN([C@@H](C)CO)C(=O)c2cc(NS(=O)(=O)c3ccc(F)cc3)ccc2O[C@@H]1CN(C)S(C)(=O)=O`, the cytotoxicity call was “inactive”.
With `C[C@H](CO)N1C[C@H](C)[C@@H](CN(C)C(=O)Nc2cccc3ccccc23)Oc2ccc(NC(=O)Nc3ccccc3)cc2C1=O` the cytotoxicity call was “inactive”.
For `C[C@H]1CN([C@@H](C)CO)C(=O)CCCn2cc(nn2)CO[C@H]1CN(C)C(=O)Nc1ccccc1C(F)(F)F`, the cytotoxicity call was “inactive”.
For `CC(C)NC(=O)Nc1ccc2c(c1)CC(=O)N([C@@H](C)CO)C[C@@H](C)[C@H](CN(C)S(=O)(=O)c1cn(C)cn1)O2`, the cytotoxicity call was “inactive”.
For `C[C@H]1CCCCO[C@H](CN(C)C(=O)CCC(F)(F)F)[C@@H](C)CN([C@@H](C)CO)C(=O)c2cc(NS(=O)(=O)c3ccccc3)ccc2O1`, the cytotoxicity call was “inactive”.
For `C[C@@H]1CN([C@@H](C)CO)C(=O)c2cc(NC(=O)Nc3cccc4ccccc34)ccc2O[C@H]1CN(C)C(=O)NC1CCCCC1`, the cytotoxicity call was “inactive”.
For `C[C@H]1CN([C@@H](C)CO)C(=O)c2cccc(NC(=O)Nc3ccc(C(F)(F)F)cc3)c2O[C@H]1CN(C)C(=O)Nc1ccc(F)cc1`, the cytotoxicity call was “active”.
For `c1cc2c(cc1-c1nn[nH]n1)OCO2`, the cytotoxicity call was “inactive”.
With `CN(c1ncccc1CNc1nc(Nc2ccc3c(c2)CC(=O)N3)ncc1C(F)(F)F)S(C)(=O)=O` the cytotoxicity call was “active”.
With `CCC(=O)N[C@H]1CC[C@@H](CC(=O)OC)O[C@H]1CO` the cytotoxicity call was “inactive”.
In the case of `Cc1noc(C)c1S(=O)(=O)Nc1ccc2c(c1)CC(=O)N([C@H](C)CO)C[C@@H](C)[C@H](CN(C)S(=O)(=O)c1ccccc1)O2`, the cytotoxicity call is reported as “inactive”.
`CC(=O)N[C@@H](CC(C)C)C(=O)O` [listing 1 of 2 here] was tested, and the cytotoxicity call was “inactive”.
With `C[C@H]1CCCCO[C@H](CN(C)C(=O)Nc2ccc3c(c2)OCO3)[C@@H](C)CN([C@@H](C)CO)C(=O)c2cc(NS(=O)(=O)c3cccs3)ccc2O1` the cytotoxicity call was “inactive”.
For `CC(C)CC#Cc1ccc2c(c1)O[C@@H](CN(C)C(=O)NC1CCCC1)[C@H](C)CN([C@@H](C)CO)S2(=O)=O`, the cytotoxicity call was “inactive”.
With `O=C(N[C@@H]1CC[C@H](CCNS(=O)(=O)c2ccc(F)cc2)O[C@H]1CO)C1CC1` the cytotoxicity call was “inactive”.
In the case of `C[C@H]1CN([C@@H](C)CO)S(=O)(=O)c2ccc(C#Cc3ccncc3)cc2O[C@@H]1CN(C)S(=O)(=O)c1ccccc1`, the cytotoxicity call is reported as “active”.
In the case of `C[C@@H]1CCCCO[C@@H](CN(C)Cc2ccncc2)[C@H](C)CN([C@@H](C)CO)C(=O)c2cc(NC(=O)Nc3ccc(C(F)(F)F)cc3)ccc2O1`, the cytotoxicity call is reported as “inactive”.
With `C[C@@H]1CCCCO[C@H](CN(C)C(=O)Nc2ccc(F)cc2)[C@@H](C)CN([C@H](C)CO)C(=O)c2cc(NC(=O)C3CCCCC3)ccc2O1` the cytotoxicity call was “inactive”.
